Values joined by “and” are separate entries in the source; they are usually repeats but may differ in a detail not shown here. Equal values may be shown once. Records with an inconclusive call do not appear. Active and inactive are the calls of the source. Calls follow the shape of the dose curve; as a rule, active = well fitted curve in the direction sought with a large enough effect; inconclusive = small, poorly fitted or top-dose-only effect, or another doubt; inactive = no such curve, though single readings can be large; an effect the other way counts as inactive or inconclusive.
Columns and labels:
[1] = Viability qHTS for spleen associated tyrosine kinase inhibitor (SYKi) naive MV4-11 cells (AID 1963823); conditions: MV4-11 AML viability, CellTiter-Glo luminescence, 72 h; series mostly up to 45 µM; also: nearly all actives have a fitted effect of over 40% in size
Method in brief: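 In this viability screen, compounds acted on SYK inhibitor naive MV4-11 cells for three days (72 hr, 37 C). Remaining viable cells were measured by CellTiter-Glo luminescence following a 10 min room-temperature development.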

[2] = Viability qHTS for spleen associated tyrosine kinase inhibitor (SYKi) drug resistant MV4-11 cells (AID 1963824); conditions: SYKi-resistant MV4-11 viability, CellTiter-Glo, 72 h; series mostly up to 45 µM; also: nearly all actives have a fitted effect of over 35% in size
Method in brief: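 SYK inhibitor-resistant MV4-11 AML cells, 500 per well, added to predispensed compounds and incubated 72 hr at 37 C, 5% CO2. Viability measured by CellTiter-Glo luminescence after 10 min at room temperature.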

[3] = Quantitative highthroughput screen to assess conditional lethalithy of NOMO1 cells grown in RPMI1640 with untreated serum (RPMI+s) (AID 1963876); conditions: NOMO1 AML cells in RPMI+serum, CellTiter-Glo viability, 48 h; series mostly up to 45.8 µM; also: nearly all actives have a fitted effect of over 35% in size;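 as to Viability: 100% = DMSO wells and 0% = empty wells without cells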
Method in brief: (§1)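 Each medium arm—HPLM with 10% dialyzed FBS, or RPMI1640 with 5 mM glucose and 10% untreated or dialyzed FBS—was screened against an 11-point, 3-fold compound titration for 48 h at 37 °C, with CellTiter-Glo luminescence as endpoint.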

[4] = Quantitative highthroughput screen to assess conditional lethalithy of P12 Ichikawa cells grown in Human Plasma-Like Medium with dialyzed fetal bovine serum (HPLM+ds) (AID 1963879); conditions: ATP luminescence, 48 h; Potency: viability; series mostly up to 45.8 µM; also: nearly all actives have a fitted effect of over 35% in size
Method in brief: as §1

[5] = Quantitative highthroughput screen to assess conditional lethalithy of P12 Ichikawa cells grown in RPMI1640 with untreated serum (RPMI+s) (AID 1963881); conditions: ATP luminescence, 48 h; Potency: viability; series mostly up to 45.8 µM; also: nearly all actives have a fitted effect of over 35% in size;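 as to Viability: 100% = DMSO wells and 0% = empty wells without cells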
Method in brief: as §1

[6] = Quantitative highthroughput screen to assess conditional lethalithy of SEM cells grown in Human Plasma-Like Medium with dialyzed fetal bovine serum (HPLM+ds) (AID 1963882); conditions: SEM B-ALL cells in HPLM+ds, CellTiter-Glo viability, 48 h; series mostly up to 45.8 µM; also: nearly all actives have a fitted effect of over 35% in size
Method in brief: as §1

[7] = Quantitative highthroughput screen to assess conditional lethalithy of SEM cells grown in RPMI1640 with unreated serum (RPMI+s) (AID 1963883); conditions: SEM B-ALL cells, CellTiter-Glo viability, 48 h; series mostly up to 45.8 µM; also: nearly all actives have a fitted effect of over 35% in size;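 as to Viability: 100% = DMSO wells and 0% = empty wells without cells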
Method in brief: as §1

[8] = Quantitative highthroughput screen to assess conditional lethalithy of SEM cells grown in RPMI1640 with dialyzed fetal bovine serum (RPMI+ds) (AID 1963884); conditions: SEM B-ALL cells, RPMI+dialyzed FBS, CellTiter-Glo viability, 48 h; series mostly up to 45.8 µM; also: nearly all actives have a fitted effect of over 35% in size;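 as to Viability: 100% = DMSO control wells and 0% = empty wells without cells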
Method in brief: as §1

[9] = Cellular viability qHTS for adrenocortical cancer (ACC) cell line SW-13 (AID 1963989); conditions: SW-13 ACC cells viability, CellTiter-Glo, 48 h; activity (max response): active compounds read low; also: nearly all actives have a fitted effect of over 65% in size;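 as to activity (max response): cells grown in serum-free medium with ITS supplement; % is scaled to controls: 0 for no effect and ±100 for the full control effect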
Method in brief: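 Compound titrations (up to 46 uM final, in DMSO) were applied to SW-13 cells for 48 h at 37C/5% CO2. Reading used CellTiter-Glo after 20 min at room temperature; fitted curves yielded IC50 and efficacy.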

[10] = Cellular viability qHTS for adrenocortical cancer (ACC) cell line NCI-H295R (AID 1963990); conditions: CellTiter-Glo ATP luminescence, 48 h; series mostly up to 46.1 µM; also: nearly all actives have a fitted effect of over 60% in size
Method in brief: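 Readout: CellTiter-Glo luminescence, 20 min RT. Exposure: 48 h, 37C/5% CO2. Cells: NCI-H295R, ITS-DMEM serum-free. Range: up to 46 uM. Analysis: 4PL fit, IC50 plus efficacy.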

[11] = Quantitative highthroughput screen to assess conditional lethalithy of P12 Ichikawa cells grown in RPMI1640 with dialyzed fetal bovine serum (RPMI+ds) (AID 1963880); conditions: ATP luminescence, 48 h; Potency: P12-Ichikawa viability; series mostly up to 45.8 µM; also: nearly all actives have a fitted effect of over 35% in size;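 as to Viability: 100% = DMSO wells and 0% = empty wells on each plate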
Method in brief: as §1
Potency is read from the fitted curve at half-maximal effect.

N#Cc1c(NC(=O)c2cccc3ccccc23)sc2c1CCCC2
active: Potency [1] 116 nM | Potency [2] 186 nM | Potency [3] 0.935 µM | Potency [4] 0.59 µM | Potency [5] 0.662 µM | Potency [6] 0.469 µM | Potency [7] 0.418 µM | Potency [8] 0.372 µM | Potency [9] 282 nM | Potency [10] 562 nM

Cc1noc(-c2ccc(CSCCC(=O)O)cc2)c1NC(=O)OC(C)c1ccccc1Cl (stereo unspecified)
active: Potency [4] 18.7 µM
inactive: Potency [1] | Potency [2] | Potency [3] | Potency [11] | Potency [5] | Potency [6] | Potency [7] | Potency [8] | activity (max response) [9] -1.37% | Potency [10]

CCCc1cc(=O)[nH]c(=S)[nH]1
inactive: Potency [1] | Potency [2] | Potency [10]
active: Potency [3] 9.35 µM | Potency [4] 10.5 µM | Potency [11] 16.6 µM | Potency [5] 14.8 µM

FC(F)(F)c1ccc(CNc2ccc(Cc3c[nH]c4ncc(Cl)cc34)cn2)cn1
inactive: Potency [10]
active: Potency [1] 146 nM and 417 nM | Potency [2] 366 nM and 833 nM | Potency [3] 2.34 µM | Potency [4] 0.295 µM | Potency [11] 3.31 µM | Potency [5] 3.71 µM | Potency [6] 1.86 µM | Potency [7] 0.132 µM | Potency [8] 1.48 µM

CCc1nc(N)nc(N)c1-c1ccc(Cl)cc1
inactive: Potency [3] | Potency [7]
active: Potency [1] 3760 nM | Potency [2] 3.76 µM and 2.63 µM | Potency [4] 1.87 µM | Potency [5] 10.5 µM | Potency [9] 1.46 µM and 3.98 µM | Potency [10] 2.59 µM and 1.78 µM
